# Screens: PubChem, National Center for Advancing Translational Sciences (NCATS)
# RORgamma inh: blocks mouse ROR gamma transcriptional activity; Drosophila S2 Gal4-RORgamma UAS-luciferase reporter, 20 h; actives 5.4% (n = 310,000); P51450; AID 2551; Potency, µM (highest dose often 53.6 µM), without a hit: at the top dose activity change, negative = inhibition, hits mostly inhibitors; note: % is set by controls: 0 for no effect and ±100 for the full control effect; nearly all actives have a fitted effect of over 60% in size
# Target sequence (P51450 whole entry, looked up, the tested form may be a part): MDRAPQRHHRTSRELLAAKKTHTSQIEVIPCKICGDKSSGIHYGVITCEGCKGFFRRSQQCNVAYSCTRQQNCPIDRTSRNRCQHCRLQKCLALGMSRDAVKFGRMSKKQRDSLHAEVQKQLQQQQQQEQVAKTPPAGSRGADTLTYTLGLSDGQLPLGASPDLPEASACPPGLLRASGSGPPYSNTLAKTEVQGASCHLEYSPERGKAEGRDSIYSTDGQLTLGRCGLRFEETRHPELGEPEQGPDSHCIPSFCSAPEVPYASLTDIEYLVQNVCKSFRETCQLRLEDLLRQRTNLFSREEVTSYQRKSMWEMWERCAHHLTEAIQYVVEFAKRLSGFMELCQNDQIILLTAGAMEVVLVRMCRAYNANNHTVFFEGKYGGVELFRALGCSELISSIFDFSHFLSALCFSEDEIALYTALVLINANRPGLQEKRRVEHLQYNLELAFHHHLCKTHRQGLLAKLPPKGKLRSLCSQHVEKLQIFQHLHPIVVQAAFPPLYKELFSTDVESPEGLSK
#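 Stable Schneider cell line, Gal4 DNA-binding domain fused to ROR gamma, UAS-luciferase. Cmpd 1 hr RT → CuSO4 700 uM final → 20 hr RT → luciferase reagent 10 min → luminescence.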
# KB-3-1 tox: kills parental KB-3-1 adenocarcinoma cells. KB-3-1 viability, CellTiter-Glo ATP luminescence, 72 h. Potency, µM (top dose mostly 46.1 µM), hits mostly cytotoxic. actives 1.4% (n = 400,000); note: % is set by controls: 0 for no effect and ±100 for the full control effect; nearly all actives have a fitted effect of over 60% in size
#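 72 h, 37 °C compound treatment of KB-3-1 parental cells; CellTiter-Glo added, 10 min, luminescence read. Data corrected against DMSO-only plates and normalized before curve fitting.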
# KB-V1 cytotox: kills drug-selected multidrug resistant KB-V1 cells. KB-V1 MDR cells viability, CellTiter-Glo, 72 h. Potency, µM (titrated, usually from 46.1 µM), most hits filed as cytotoxic. actives 3.4% (n = 400,000). AID 1347076; note: % is set by controls: 0 for no effect and ±100 for the full control effect; nearly all actives have a fitted effect of over 60% in size
#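 Potencies derive from concentration-effect curves fitted to normalized luminescence (CellTiter-Glo) of KB-V1 cells treated for 72 h at 37 degrees C in phenol-red-free DMEM containing 10% FBS.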
# SW480 rerep: DNA re-replication induction in SW480 cells. AID 624297. SW480 DNA re-replication, Hoechst DNA content imaging, 48 h. Potency, µM (top dose mostly 46.1 µM), inactives show at the top dose re-replication activation, hits mostly activators. actives 1.8% (n = 340,000); note: % of control where 0% means no effect; nearly all actives have a fitted effect of over 55% in size
#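 Image-based read-out: total Hoechst fluorescence of nuclei (405 nm excitation, 500-530 nm emission), with hits raising the fraction of high-intensity nuclei. SW480 colon cells incubated 48 hr with compounds at 37 C.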
# MCF10A rereplic: DNA re-replication induction in MCF 10a cells; actives 2.9% (n = 350,000); MCF 10A DNA re-replication, Hoechst nuclear intensity, 48 h; Potency, µM (series often up to 46.1 µM), without a hit: top-dose activity, positive = re-replication, hits mostly activators; note: % of control where 0% means no effect; nearly all actives have a fitted effect of over 50% in size
# VP16 counter: counter-screen for ROR gamma inhibitors: Gal4-VP16 reporter; Drosophila S2 Gal4-VP16 UAS-luciferase, luminescence, 20 h; Potency, µM (titrated, usually from 53.6 µM), for the others: top-dose activity, negative = inhibition, hits mostly inhibitors; actives 3.5% (n = 310,000); AID 2546;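 note: Gal4-VP16 expression switched on by copper sulfate through the metallothionein promoter; % is set by controls: 0 for no effect and ±100 for the full control effect; nearly all actives have a fitted effect of over 50% in size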
# The depositor's hits bear a star; i = inactive; ? = inconclusive; / = not tested or not shown; [ ] = remark or other dose. Compounds with a hit are over-represented: about 10% of the library has one in this group of screens. Calls come from the whole dose curve; as a rule, active = well fitted curve in the direction sought with a large enough effect; inconclusive = small, poorly fitted or top-dose-only effect, or another doubt; inactive = no such curve, though single readings can be large; an effect the other way counts as inactive or inconclusive. Potency is the fitted concentration of half-maximal effect.
SMILES,RORgamma inh,KB-3-1 tox,KB-V1 cytotox,SW480 rerep,MCF10A rereplic,VP16 counter
Cc1cc(C)c(S(=O)(=O)/N=C2/C=C(Sc3ncn[nH]3)C(=O)c3ccccc32)cc1C,3.98µM*,?,?,2.59µM*,2.31µM*,3.16µM*
Cn1c(=N)n(CC(=O)O)c2ccccc21,1.5%,i,i,-5.0%,-1.4%,-7.8%
O=S(Cc1ccc(Cl)cc1)CC(O)(c1ccccc1)c1ccccc1 (centres undefined),?,i,i,-12.8%,0.1%,-3.4%
O=C1CC(N2CCCCCC2)C(=O)N1c1ccc(F)cc1 (centres undefined),?,i,?,?,13µM*,?
CCN(CC)c1ccc(NC(=O)c2ccc3c(c2)c(C)c(C)n3C)cc1,30.2%,23.1µM*,16.4µM*,?,?,-7.3%
CCn1c(-c2nn(C)cc2Cl)n[nH]c1=S,11.2µM*,i,i,-5.4%,5.0%,?
O=C(NC(=S)Nc1cc(Cl)ccc1N1CCOCC1)c1ccccc1[N+](=O)[O-],3.55µM*,i,i,-0.3%,26.8%,3.55µM*
S=c1[nH]nc(-c2ccncc2)n1/N=C/c1ccccc1,?,i,i,?,29.2%,?
COc1cc(OC)c2c(-c3ccccc3)cc(=O)oc2c1C(CCN1CCCCC1)c1ccc(N(C)C)cc1 (centres undefined),?,?,i,24.1%,9.1%,?
COc1ccc(/C=C2/CCc3ccccc3C2=O)cc1CN1CCOCC1,42.3%,i,?,-694.5%,?,-13.6%
COC(=O)[C@@H](NC(=O)O[C@H]1C(=O)c2cc(OC)ccc2O[C@@H]1c1ccc(OC)c(Br)c1)C(C)C,5.0%,/,/,/,/,3.5%
CC1=NN(c2ccc(C(=O)O)cc2)C(=O)/C1=C\c1ccc(OC(=O)c2cccs2)cc1,11.2µM*,i,i,1.7%,?,-1.4%
CCC(Sc1ncc(S(=O)(=O)c2ccc(C)cc2)c(=O)[nH]1)C(=O)Nc1cc(C)ccc1C (centres undefined),/,i,i,/,/,/
O=C(Nc1ccc(Cl)cc1)Nc1ccccc1Sc1ncc([N+](=O)[O-])s1,11.2µM*,?,i,?,?,?
Cc1nn(Cc2c(Cl)cccc2Cl)c(Cl)c1/C=N/NC(=O)c1cccnc1,43.4%,i,i,?,20.6µM*,1.6%
O=C1CC(c2ccc(Cl)cc2)Oc2ccc(Cl)cc21 (centres undefined),/,i,i,?,?,/
C#CCOc1c(Br)cc(/C=N\NC(=O)CN2CCOCC2)cc1OCC,12.1%,i,i,-15.8%,1.0%,35.5µM*
O=C(c1cccc(C(F)(F)F)c1)N1CCC(O)(CS(=O)(=O)Cc2ccc(Cl)cc2)CC1,38.6%,i,11.6µM*,0.0%,7.7%,-3.9%
CCN1CCN(CCNC(=O)c2ccc(/C=C3/Sc4ccccc4N(Cc4cccc(Cl)c4)C3=O)cc2)CC1,-43.5%,?,?,7.3%,20.6µM*,?
NC(CSC(c1ccccc1)(c1ccccc1)c1ccccc1)C(=O)O (centres undefined),/,3.66µM*,?,6.51µM*,6.51µM*,/
CCc1ccc(C2=CC(c3cccc(Br)c3)n3nnnc3N2)cc1 (centres undefined),/,i,i,/,/,/
CCn1c(=N)n(CC(=O)OC)c2ccccc21,?,i,i,-5.9%,11.5%,1.2%
O=C1C=C(NC2=CC3OC(c4ccccc4)OCC3OC2=O)CCC1 (centres undefined),10µM*,?,?,?,?,10µM*
COC(=O)N/N=C/c1cc(N=Nc2ccccc2Cl)ccc1O,3.98µM*,?,?,-7.6%,?,15.8µM*
CC1=C(C(=O)OC(C)C)C(c2cccs2)NC(=S)N1 (centres undefined),12.6µM*,i,i,2.3%,-2.4%,?
O=C(NCCN1CCCC1)c1ccc(Br)cc1,-17.0%,i,i,-2.9%[9.22 µM],-13.9%,8.4%
CCCCCCCCCCCC,-9.4%,/,/,/,/,-3.8%
